From PubChem
PfG6PD inh: PfG6PD (Plasmodium falciparum) enzyme inhibition; inhibition, % at 20 µM; actives 0.78% (n = 350,000); PfGluPho enzyme, NADPH resazurin-diaphorase fluorescence;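 active = inhibition reaching at least a set limit at 20 µM in the primary screen, cut at about 59% in these data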;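 also: 0% = DMSO wells with substrate and 100% = DMSO wells lacking glucose-6-phosphate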
A3G deaminase: inhibitors of human APOBEC3G DNA deaminase. recombinant A3G, ssDNA deamination FAM/TAMRA fluorescence. inhibition, % at 20 µM. actives 0.28% (n = 330,000). Q9HC16;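 active = inhibition of at least 40% at 20 µM, with no more than 30% in the related APOBEC3A deaminase screen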;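 also: plate controls were DMSO wells with A3G for no effect and wells lacking A3G enzyme for full effect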
A3A deaminase: human APOBEC3A DNA deaminase inhibition. P31941. actives 0.41% (n = 330,000). inhibition, % at 20 µM. recombinant A3A, FAM/TAMRA ssDNA deamination fluorescence. AID 493011;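 active = at least 40% inhibition at 20 µM here, with at most 30% in a related deaminase screen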;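 also: plate controls were A3A with DMSO for no effect and wells lacking A3A enzyme for full effect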
Target sequence (P31941 whole entry, looked up): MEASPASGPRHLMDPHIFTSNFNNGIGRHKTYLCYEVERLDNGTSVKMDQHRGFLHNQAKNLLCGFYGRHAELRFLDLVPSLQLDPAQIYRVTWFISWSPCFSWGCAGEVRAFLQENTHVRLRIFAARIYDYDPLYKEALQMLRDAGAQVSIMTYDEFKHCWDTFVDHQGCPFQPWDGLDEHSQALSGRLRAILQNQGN
PfM18AAP inh-1: PfM18AAP enzyme inhibition | recombinant PfM18AAP, H-Glu-NHMec fluorogenic cleavage | inhibition, % at 7.35 µM | actives 1.2% (n = 290,000) | AID 1822;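 active = inhibition above the campaign mean inhibition over all tested compounds plus 3 SD, cut at about 28% in these data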;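 also: 0% = plate median of test compound wells and 100% = 2 mM ZnCl2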
Yeast superoxide: yeast age-related superoxide inhibition as caloric restriction mimetic; S. cerevisiae aged cells, superoxide DHE fluorescence; stronger effect = lower value; superoxide response (% of plate mean), % at 10 µM; actives 0.18% (n = 330,000);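 active = superoxide response under a set limit, about three screen SD below normal, cut at about 65% in these data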;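 also: yeast aged for seven days with compound at 30 °C before DHE staining; 100% = average MFI of all compound-treated wells on the plate with controls excluded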
PfM18AAP inh-2: PfM18AAP inhibition, confirmation. shares compounds with PfM18AAP inh-1. recombinant PfM18AAP, H-Glu-NHMec fluorogenic cleavage. inhibition, % at 7.35 µM. actives 28% (n = 2,400). AID 2170;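 active = mean inhibition over replicate wells above the hit cutoff set for the earlier primary screen, cut at about 29% in these data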;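 also: 0% = median of test compound wells and 100% = 2 mM ZnCl2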
CTSL1 confirm: counter-screen for PFM18AAP inhibitors: confirmation of human cathepsin L inhibitors | shares compounds with PfM18AAP inh-1 | purified cathepsin L1, Z-Leu-Arg-MCA fluorescence | inhibition, % at 5.96 µM | 2,400 tested, under 10 active | AID 2178;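 active = average inhibition across replicates above the hit cutoff set in the earlier primary screen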;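 also: 0% = median of test compound wells and 100% = Z-Phe-Ala-diazomethylketone 1 µM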
Target sequence (P07711 whole entry, looked up): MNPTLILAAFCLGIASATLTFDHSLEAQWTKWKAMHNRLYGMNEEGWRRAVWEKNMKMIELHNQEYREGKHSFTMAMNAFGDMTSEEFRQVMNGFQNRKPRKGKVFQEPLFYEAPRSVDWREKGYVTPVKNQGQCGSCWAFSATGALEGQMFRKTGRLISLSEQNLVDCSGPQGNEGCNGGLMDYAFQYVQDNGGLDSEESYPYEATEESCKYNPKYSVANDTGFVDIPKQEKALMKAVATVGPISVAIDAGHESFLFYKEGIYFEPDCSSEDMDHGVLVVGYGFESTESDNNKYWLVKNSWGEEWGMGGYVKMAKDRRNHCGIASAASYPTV
Active calls of the source: *; · = no result given. A selection: hits, their analogues and other compounds. The true share with any hit is near 2.4%.

SMILES	PfG6PD inh	A3G deaminase	A3A deaminase	PfM18AAP inh-1	Yeast superoxide	PfM18AAP inh-2	CTSL1 confirm
Cc1ccc(C(=O)Nn2cnnc2)cc1Cl	-1.4	-9.1	-2.2	47.1*	111.5	33.1*	1.0
CCCCOC(=O)Nc1ccc(S(=O)(=O)Nn2cnnc2)cc1	-2.6	-0.4	1.6	50.2*	99.7	50.0*	-0.5
O=C(O)c1csc(N/N=C/c2ccc(Br)cc2)n1	-5.3	·	·	33.2*	·	-41.6	1.1
CCc1nonc1NC(=O)c1oc2cc(Br)ccc2c1C	-13.2	-1.0	-4.3	13.7	113.0	·	·
S=C(NCCCN1CCOCC1)NCCCN1CCOCC1	56.4	14.5	-0.3	39.4*	105.3	1.4	1.2
O=C(C(=NNc1ccccc1)c1ccccc1)c1ccccc1	10.2	·	·	·	·	·	·
Cn1c(CSc2ncn[nH]2)nc2ccccc21	-3.8	-3.6	-2.3	53.2*	91.2	9.5	-5.4
O=C(Nn1cnnc1)c1cc(Cl)cc(Cl)c1	3.3	-6.1	-3.1	47.0*	83.2	32.3*	-6.9
O=c1cc(-c2ccc(O)c(O)c2)oc2c(C3O[C@H](CO)[C@@H](O)[C@H](O)[C@H]3O)c(O)cc(O)c12 (stereo partly specified)	-1.6	-8.4	-4.5	67.7*	98.3	44.7*	-1.5
Cc1ccc2[nH]c(C)c(/C=C/c3cc[n+](C)cc3)c2c1	13.3	-36.1	33.8	7.3	104.2	·	·
COc1ccc2nc3cccc(OC)c3nc2c1	54.7	12.3	4.0	2.2	66.6	·	·
CCOc1cc(C)c(Cl)cc1S(=O)(=O)N1CCCC1	10.6	-5.5	-2.3	-4.6	107.3	·	·
CCCc1cc(=O)oc2c(CN3CCOCC3)c(O)ccc12	-5.2	-1.8	3.8	0.4	103.4	·	·
O=C(N/N=C/c1ccc[nH]1)c1cc2ccccc2cc1O	25.5	-6.0	-3.3	39.4*	96.3	-45.3	6.9
C=CCNC(=S)NNc1nc(Nc2ccccc2)nc(N2CCCCC2)n1	18.9	-4.9	-3.3	23.4	98.4	·	·
Cc1cccc(N=C2NC(=O)/C(=C\c3cccs3)S2)c1	-14.7	-6.4	-4.0	-4.9	128.9	·	·
COc1ccc(CNCc2cc3c(cc2[N+](=O)[O-])OCO3)cc1	32.3	-2.3	0.7	38.3*	94.1	-14.8	-1.5
CCCOC(=O)Nc1ccc(S(=O)(=O)Nc2ncccn2)cc1	-9.4	-0.1	-3.6	-2.0	102.2	·	·
Cc1cccc(-n2cc(-c3ccccc3)[nH]c2=S)c1	49.1	-6.4	-3.1	39.5*	91.9	12.6	4.3
O=C(CSc1ncn[nH]1)N1CCCCC1	-6.3	-7.2	0.4	44.9*	112.1	-11.4	4.9
CNC[C@H]1OCCCC[C@H](C)Oc2ccc(NC(=O)CCCN(C)C)cc2C(=O)N([C@H](C)CO)C[C@@H]1C	35.1	·	·	·	·	·	·
CCOC(=O)c1sc(N/N=C/c2cc(Br)c(O)c(OC)c2)nc1C	36.7	-1.9	-6.9	36.8*	100.2	11.1	-2.5
CC(C)(C)c1ccc(C(=O)NCC(=O)OCC(=O)N2CCCC2)cc1	-2.6	-0.1	0.4	·	99.4	·	·
Clc1ccc(NC2=NCCCCC2)cc1	4.3	-9.1	-3.4	1.0	93.3	·	·
COc1ccc(-n2cc(-c3ccccc3)[nH]c2=S)cc1	37.6	1.3	5.1	44.1*	89.6	32.8*	1.9
SMILES	PfG6PD inh	A3G deaminase	A3A deaminase	PfM18AAP inh-1	Yeast superoxide	PfM18AAP inh-2	CTSL1 confirm
N#Cc1c(-c2ccccc2)[nH]c(=S)[nH]c1=O	-17.5	-2.3	-5.3	33.5*	107.2	-21.5	-1.1
COC(=O)COc1ccc(C)cc1-n1nc2ccccc2n1	-48.1	1.3	3.8	37.6*	103.6	-38.7	-5.1
COc1cc(/C=N/Nc2ccc(S(N)(=O)=O)cc2[N+](=O)[O-])cc(OC)c1O	25.2	12.2	2.1	45.4*	108.0	13.5	3.4
O=c1c2ccccc2cnn1Cc1n[nH]c(=S)n1-c1ccc(F)cc1	16.6	16.8	-4.8	35.9*	104.7	-1.3	2.1
Cc1oc(-c2ccc(Cl)cc2)nc1CS(=O)CC(=O)NC1CCCC1 (stereo unspecified)	-26.2	1.5	0.1	-13.7	76.6	·	·
COc1ccc(-n2c(O)c(/C=N/NS(=O)(=O)c3ccc(C)cc3)c3ccccc3c2=O)cc1OC	20.8	-11.5	-10.7	6.7	95.5	·	·
O=C(Nc1nnc(C2CC2)s1)c1ccc(S(=O)(=O)c2ccccc2)cc1	-42.0	-8.2	-1.7	2.6	106.6	·	·
CC1CN(S(=O)(=O)c2ccc(CN3C(=O)c4cccnc4C3=O)cc2)c2ccccc2O1 (stereo unspecified)	-10.4	-0.7	-0.3	-1.6	105.8	·	·
CCNC(=S)NNc1nc(N2CCOCC2)nc(N2CCOCC2)n1	2.8	-0.3	1.3	46.7*	99.1	29.5*	-1.3
Nc1nc2ccccc2[nH]1	-2.1	0.5	0.8	-4.9	105.9	·	·
Cc1cccc2sc(NNC(=O)C3COc4ccccc4O3)nc12 (stereo unspecified)	10.6	0.0	0.6	36.4*	104.6	-23.0	1.9
Cn1c(CO)nc2cc(N)ccc21	3.1	-1.1	0.3	38.9*	104.0	-45.2	0.9
CC(=O)Nc1ccc(NC(=O)CSc2nnc(-c3ccco3)o2)cc1	-7.5	-1.5	3.1	3.5	99.8	·	·
Oc1ccc(O)c(-c2cnns2)c1	25.6	·	·	85.9*	99.6	89.8*	1.0
CSc1sc(-c2ccnc(SCC(=O)C(C)(C)C)n2)c2c1C(=O)CC(C)(C)C2	8.2	-5.9	-0.9	34.9*	98.9	-25.8	2.7
COc1ccc(-n2c(Cn3nc(C(F)(F)F)cc3C)n[nH]c2=S)cc1	35.5	12.6	4.0	32.1*	93.9	-16.8	-3.3
N#C/C(Cn1c[n+](NC(=O)Nc2ccccc2)cn1)=N/O	-18.7	-3.4	-1.4	47.1*	112.3	10.2	1.6
COc1ccc(/C=C/C(=O)OCC(=O)N2CCCCCC2)c(OC)c1	-15.4	-5.1	-1.1	·	101.4	·	·
CCOC(=O)COc1ccc(C(c2c(C)[nH][nH]c2=O)c2c(C)[nH][nH]c2=O)cc1	11.3	-4.0	-1.2	34.2*	96.0	-3.1	-0.3
CCc1ccc2nc(N(CCN(C)C)C(=O)c3ccc4ncsc4c3)sc2c1	52.7	-3.4	-0.3	1.9	107.9	·	·
Cc1cc(C)c(S(=O)(=O)c2ccccc2Cl)c(Cl)n1	·	-1.4	-1.7	-18.3	85.6	·	·
COC(=O)C(C)Oc1cc(C)ccc1COc1ccc(-n2nc(C)n(C(F)F)c2=O)cc1 (stereo unspecified)	6.4	-2.2	-5.1	·	113.6	·	·
COCCCNc1nc2c([nH]1)c(=O)[nH]c(=O)n2C	2.5	-8.3	-6.1	22.5	105.5	·	·
On1cnnc1-c1ccccc1	-25.1	-7.6	-7.3	-0.8	102.0	·	·
CCOc1cc(N2CCOCC2)c(OCC)cc1NC(=O)c1cc(S(=O)(=O)N2CCOCC2)ccc1Cl	5.8	-5.7	2.3	·	·	·	·
O=C(O)Cn1c2ccccc2c2n[nH]c(=S)nc21	36.9	31.9	0.2	47.1*	100.6	31.2*	2.8
Cc1ccc(-c2nc(N/N=C/c3cccnc3)c3ccccc3n2)cc1	37.1	-5.6	-2.2	43.3*	98.3	-33.2	6.1
